Screens as filed in PubChem BioAssay.
Compounds with a hit are over-represented: about 2.3% of the library has one in this group of screens.
CHO-K1 Ca PAM: nonselective activator or artifact in parental CHO-K1 calcium assay; ATP EC20, Fluo-8 calcium fluorescence; 0% at ATP EC20, 100% at ATP max; activation, % at 3 µM; 0.02% of 360,000 active;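 active = activation above the run cutoff, the mean activation of all test compounds plus 3 SD, cut at about 40% in these data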;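 note: peak over basal fluorescence ratio in a 140 s read after ATP addition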
CHRM1 PAM: positive allosteric modulators of human M1 muscarinic receptor | CHO-K1 hM1, Fluo-8 calcium fluorescence, ACh EC20; 0% = ACh EC20, 100% = maximal ACh | P11229 | 0.088% of 360,000 active | activation, % at 3 µM | AID 588819; in the data active = activation above about 19%, passing the limit was not always enough
Target sequence (P11229 whole entry, looked up): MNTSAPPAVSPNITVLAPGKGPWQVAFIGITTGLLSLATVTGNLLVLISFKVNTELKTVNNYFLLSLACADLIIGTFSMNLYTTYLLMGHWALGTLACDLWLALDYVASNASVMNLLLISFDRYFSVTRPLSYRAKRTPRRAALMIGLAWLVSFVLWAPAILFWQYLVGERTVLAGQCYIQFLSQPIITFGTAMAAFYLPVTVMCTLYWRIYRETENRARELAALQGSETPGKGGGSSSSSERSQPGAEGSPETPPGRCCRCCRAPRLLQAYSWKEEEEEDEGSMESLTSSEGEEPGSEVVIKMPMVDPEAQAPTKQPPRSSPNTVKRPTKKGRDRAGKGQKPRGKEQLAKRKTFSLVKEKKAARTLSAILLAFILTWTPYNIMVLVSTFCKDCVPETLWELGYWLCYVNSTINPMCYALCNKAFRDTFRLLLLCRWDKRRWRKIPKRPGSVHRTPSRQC
M1 ag parental: counter-screen for M1 agonists: effect in parental CHO-K1 cells. Fluo-8 calcium fluorescence; scaled to maximal ATP response, vehicle zero. activation, % at 3 µM. 0.48% of 360,000 active. AID 602248; in the data active = activation above about 15%;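 note: untransfected CHO-K1 host cells lacking M1 receptor as counterscreen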
M1 antag: human CHRM1 antagonism | P11229 | CHO-K1 hM1, Fluo-8 calcium fluorescence, ACh EC80 antagonist | inhibition, % at 3 µM | 1.3% of 360,000 active | AID 588852;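 active = percent inhibition above its own plate's cutoff, namely the mean of that plate's compound wells plus 3 SD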;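 note: peak over basal fluorescence ratio during 140 s after agonist addition; 0% = ACh EC80 plus DMSO and 100% = DMSO alone without agonist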
CHO-K1 Ca antag: counter-screen for M1 antagonists: effect in parental CHO-K1 cells; inhibition, % at 3 µM; 0.6% of 360,000 active; ATP-induced calcium, Fluo-8 fluorescence; AID 602250;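 active = inhibition above a per-plate cutoff, the plate's mean sample inhibition plus 3 SD, cut at about 24% in these data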;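 note: 0% = DMSO plus EC80 ATP and 100% = DMSO alone without ATP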
CHRM1 agonist: human M1 muscarinic receptor agonism. P11229. CHO-K1 hM1, Fluo-8 calcium fluorescence, agonist mode; 0% DMSO, 100% acetylcholine EC100. 0.33% of 360,000 active. activation, % at 3 µM;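 active = activation above the run's mean compound activation plus 3 SD, cut at about 16% in these data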;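 note: peak over basal fluorescence ratio within a 140 s kinetic read after compound addition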
* hit, by the source's call; . = no result given.

SMILES | CHO-K1 Ca PAM | CHRM1 PAM | M1 ag parental | M1 antag | CHO-K1 Ca antag | CHRM1 agonist
CC(=O)Oc1ccc2c(c1)c(C(C)=O)c(C)n2C | 7 | 5 | 0 | -3 | -10 | -1
CCCCN1C2CCCC1CC(NC(=O)C1CCCCC1)C2 (centres undefined) | 21 | -19 | 1 | 43* | -12 | -4
CCc1ccccc1NC(=O)c1ccc(CN2CCC(Cc3ccccc3)CC2)cc1 | 23 | -20 | 2 | 38* | -12 | -4
C[C@H](CO)N1C[C@H](C)[C@@H](CN(C)C(=O)Nc2ccccc2)Oc2c(NS(=O)(=O)c3ccccc3)cccc2C1=O | 6 | -4 | 0 | 1 | -1 | -4
CCNC(=O)c1cc2c(c(-c3cccc(-c4cccc(C(=O)N(C)C)c4)c3)n1)[C@H](CCO)N(S(=O)C(C)(C)C)C2 (some centres undefined) | 13 | 5 | 1 | -5 | 3 | -10
Cc1cc2nc3c(=O)n(CCc4ccccc4)c(=O)[nH]c3nc2cc1N | 10 | 0 | 26* | 10 | 2 | 10
Cc1cccc(NC(=O)CN(C)C(=O)Cc2ccc(-c3ccccc3)cc2)c1C | 6 | -2 | 1 | 2 | 3 | -1
Cc1c(C(=O)Nc2ccc3c(c2)OCCO3)sc2nc(-c3ccccc3)cn12 | -10 | -24 | 15 | 42* | 9 | 0
COc1ccccc1CNC(=O)c1ccccc1OCc1ccc(F)cc1 | 44* | -15 | 42* | 7 | -10 | 0
COc1cc(C(=O)NCC(c2ccco2)N2CCCC2)ccc1OCc1ccc(Cl)cc1Cl (centres undefined) | 8 | -24 | 4 | 49* | -16 | -6
Cc1cc(/C=C2\C(=N)N3N=C(c4ccco4)SC3=NC2=O)c(C)n1Cc1ccccc1 | 0 | -21 | 8 | 52* | -7 | 42*
CC1CC(=O)Nc2ccccc2N1C(=O)CN1CCN(C=O)CC1 (centres undefined) | 21 | 11 | 15* | -9 | 4 | -7
COc1ccc(C(=O)c2[nH]c(N)c(C(=O)NCCc3c[nH]c4ccccc34)c2-c2c(F)cccc2Cl)cc1 | 22 | . | 2 | . | -4 | .
COc1ccccc1C(=O)N(CCC1CCCN1C)c1nc2ccccc2s1 (centres undefined) | 2 | -23 | 6 | 51* | -10 | -3
Cc1ccc(OCCCN2C(=O)C(=O)c3cccc(C)c32)cc1 | 21 | 11 | 1 | -12 | -8 | 14
Nc1nc(SCc2ccccc2)c2ncn(CCO)c2n1 | -15 | 9 | 0 | -4 | 12 | -1
CCc1ccc(N2CC(C(=O)Nc3ccc(S(=O)(=O)NCC4CCCO4)cc3)CC2=O)cc1 (centres undefined) | 3 | 2 | -1 | 2 | -4 | -9
O=C(O)Cc1ccc(NC(=O)COc2ccc3ccccc3c2)cc1 | -5 | -7 | 0 | 8 | 2 | -2
O=C(Nc1nc2c(s1)CN(Cc1ccccc1)CC2)C1CCC1 | 6 | -10 | 0 | 46* | -12 | -8
CN(C)c1cc[n+](CC(=O)Nc2ccc(Oc3ccccc3)cc2)cc1 | 4 | -36 | 0 | 64* | 4 | -15
CCOC(=O)Cn1nc(C)c(NC(=O)CCc2ccc(OC)cc2)c1C | 16 | 17 | 17* | -13 | -7 | -8
CC(NCc1ccc(S(N)(=O)=O)cc1)C(=O)N1c2ccccc2CC1C (centres undefined) | 9 | 2 | 1 | -8 | -17 | -6
O=C(c1ccccc1)c1ccc(-n2cnnc2)c([N+](=O)[O-])c1 | 5 | 6 | 22* | -10 | -20 | 0
CCN(CC)CC#CCC(O)(c1ccccc1)c1ccccc1 | 5 | -25 | 1 | 93* | -9 | -7
CN(Cc1ccccc1)C1=CC(=[N+]2CCCCC2)CC(C)(C)C1 | 6 | -13 | 3 | 39* | 9 | -1
SMILES | CHO-K1 Ca PAM | CHRM1 PAM | M1 ag parental | M1 antag | CHO-K1 Ca antag | CHRM1 agonist
CC(=O)c1ccc(Nc2nc(-c3ccccc3)nc3ccccc23)cc1 | -1 | 5 | 1 | -9 | -5 | -3
Cc1cc2ccccc2cc1C(=O)c1ccccc1 | 13 | 28* | 0 | -36 | -19 | -1
COc1ccc(OCC(O)CN(C2CCCCC2)C2CCCCC2)cc1 (centres undefined) | -5 | 6 | 0 | -1 | 26* | -3
Cc1cccc(C)c1OCc1cc(C(=O)N2CCC(c3ccncc3)CC2)no1 | 6 | -14 | 11 | 29* | 10 | -1
CCN(CC)C(=O)[C@H]1CC(CC(=O)NCc2ccc(OC)c(OC)c2)C(=O)N2CCc3c([nH]c4ccc(OC)cc34)[C@]12C (some centres undefined) | 18 | 1 | 0 | -6 | -16 | -6
CC(C)CCNC(=O)Nc1ccc2c(c1)N(C)C(=O)CS2 | -8 | -11 | 1 | 33* | 21 | 0
CCN(CC)CCCN(C(=O)Cn1nnc(-c2ccc(OC)c(OC)c2)n1)C(C(=O)NC(C)(C)C)c1ccc(F)cc1 (centres undefined) | 18 | 2 | 0 | -6 | -14 | -16
O=C(COC(=O)CNC(=O)c1ccco1)NCc1ccc(F)cc1 | -2 | -8 | 0 | 23 | 13 | -3
O=C(Cn1nnc2ccccc21)c1ccc(Cl)cc1 | -7 | 19 | 1 | -26 | 5 | -1
CCOc1ccc(-c2c(C(=O)N/N=C/c3cccs3)nnn2-c2nonc2N)cc1 | 17 | 3 | 3 | 3 | 3 | 11
COc1cc2c(cc1OC)CN(C(=O)Nc1ccccc1Cl)CC2 | 1 | 11 | 2 | -17 | 4 | 2
Fc1ccc(OCCCCCn2ccnc2)cc1 | 8 | -4 | 3 | -8 | 4 | 36*
COc1cc(CN(C2CCCCC2)S(=O)(=O)c2ccc(S(=O)(=O)N(C)C3CCCCC3)cc2)cc(OC)c1OC | 9 | -9 | 0 | 8 | -4 | -4
CCCN1C2CCCC1CC(NC(=S)Nc1ccc(OC)cc1)C2 (centres undefined) | 24 | 3 | 1 | -4 | -17 | -6
Cc1ccc(S(=O)(=O)N2CCC(C(=O)OC3CCOC3=O)CC2)cc1C (centres undefined) | 2 | 3 | 3 | 1 | 11 | -4
Cc1cc(C)c2nc(N3CCC(C(=O)N4CCCC4)CC3)sc2c1 | 1 | -23 | 0 | 37* | -19 | -8
CCN(CC)CCOC(=O)/C=C/c1ccccc1 | -25 | -5 | 0 | 5 | 15 | -6
Cc1nn(-c2ccccc2)c(C)c1C(=O)OC(C)C(=O)NC1CCCCC1C (centres undefined) | -9 | -14 | 1 | 30* | 6 | 1
O=C(O)CC(SCC(=O)Nc1ccc(Cl)c(S(=O)(=O)N2CCOCC2)c1)C(=O)O (centres undefined) | 4 | -4 | 0 | -2 | -11 | -5
Cc1ccccc1C(=O)NNC(=S)NC(=O)c1ccccc1 | -13 | -18 | 55* | 13 | 5 | 63*
CCOC(=O)c1csc(NC(=O)CN2CCOCC2)n1 | 6 | 9 | 1 | -18 | -4 | -2
